Screening results deposited in PubChem by Johns Hopkins Ion Channel Center.
KCNQ2 enhance = KCNQ2 (rat) channel potentiation | CHO-K1 KCNQ2, FluxOR thallium flux fluorescence; active compounds read high | 310,000 compounds, 0.54% hits | O88943 | B-score at 10 µM;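 active = fluorescence ratio B-score at least 3 SD of library B-scores, with initial fluorescence B-score within 3 of them, cut at about 5.3 in these data; same plate scores as AID 2156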;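 note: B-score of peak minus minimum over baseline fluorescence ratio after K+ and Tl+ stimulus; positive B-score means potentiation of KCNQ2 with more thallium influx and brighter signal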
KCNQ2 block = blocks the rat KCNQ2 potassium channel; AID 2156; O88943; 310,000 compounds, 1.1% hits; CHO-K1 KCNQ2, FluxOR thallium flux, 20 min; active compounds read low; B-score at 10 µM;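 active = fluorescence ratio B-score at most minus 3 library SDs, with starting brightness B-score within 2 library SDs, cut at about -5.5 in these data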
* = called active by the depositor; i = inactive; . = not tested or not shown. Hits are enriched below; roughly 1.6% of the tested compounds scored in any of these assays.

SMILES	KCNQ2 enhance	KCNQ2 block
CC(=O)c1cccc(NC(=O)N2CCC(NC(=O)C3CCCCC3)CC2)c1	0.17	i
CCOc1ccccc1NC(=O)CN(c1ccc(Cl)cc1)S(C)(=O)=O	0.61	i
CCOc1cc(N2CCOCC2)c(OCC)cc1NC(=O)COC(=O)c1ccccc1C	0.04	i
O=C(Nc1cccc(F)c1)N1CC=C(c2ccc(Cl)cc2)CC1	-6.6	-6.6*
Cc1c(Cl)cccc1NC(=O)CNc1cccc(C(F)(F)F)c1	-6	-6*
Cc1cccc(/C=N\N=C\c2cccc(C)c2)c1	.	i
COc1ccc(-c2cc(C(=O)Nc3ccc(C(N)=O)cc3)c3ccccc3n2)cc1OC	.	i
CSCCC(NC(=O)c1ccc(Cl)cc1Cl)C(=O)OCC(N)=O (stereo not drawn)	.	i
O=C(O)c1cc(-c2cccs2)nn1-c1ccccc1	.	i
Cn1c(=O)c([N+](=O)[O-])c(Cl)c2ccccc21	-6.2	-6.2*
CCOc1ccc(CN(C)C(=O)CNC(=O)c2ccccc2)cc1	.	i
CCOC(=O)c1c(NC(=S)Nc2ccccc2)sc2c1CC(C)(C)SC2	.	i
Cc1cc(NC(=O)CSCC(=O)N2CCN(c3cccc(C(F)(F)F)c3)CC2)no1	.	i
OCC1(Cc2ccccc2)CCCN(Cc2c[nH]c3ccccc23)C1 (stereo not drawn)	0.05	i
Oc1ccc(Br)cc1-c1ccn[nH]1	12*	i
COCCCNC(=O)c1ccccc1Oc1ccccc1	.	i
COc1ccccc1NC(=S)N1CCN(c2nc(-c3ccccc3)cs2)CC1	.	i
COc1ccc(CC(=O)N/N=C(\C)c2cccc(NC(=O)C3CC3)c2)cc1	2.9	i
CCOc1ccc(CCNC(=O)c2cc(C)nn2-c2ccccc2)cc1	.	i
O=C1CCC(C(=O)N2CCCC(Nc3ccc(F)cc3)C2)=NN1 (stereo not drawn)	.	i
COc1ccc2c(c1)C(C)CC(C)(C)N2C(=O)CSc1nc2ccccc2s1 (stereo not drawn)	-7.5	-7.5*
O=C(O)Cn1nnc(COc2ccccc2)n1	.	i
O=C(Nc1ccc(OCc2ccccc2)cc1)c1ccccc1	.	i
C[C@@H](C(=O)NCCc1ccc(F)cc1)N1C(=O)N2CCc3c([nH]c4ccccc34)[C@@]2(C)C1=O	-6.3	-6.3*
COc1ccc(S(=O)(=O)N2CCCCCC2)cc1C(=O)N(C)Cc1ccccc1F	-5.8	-5.8*
SMILES	KCNQ2 enhance	KCNQ2 block
Cc1ccc(C2=NOC(=O)/C2=C\c2ccccc2)cc1	0.59	i
COc1cccc(CN(C)C(=O)c2ccc(Oc3ccccc3)cc2)c1OC	.	i
Cc1nonc1CC(=O)N1CCCC(C(=O)c2ccc(Cl)cc2)C1 (stereo not drawn)	.	i
Cc1cccc(-c2nc(CN3CCCC(C(=O)NC4CCCC4)C3)c(C)o2)c1 (stereo not drawn)	.	i
CN(C)S(=O)(=O)n1cc(/C=C(\NC(=O)c2ccccc2Cl)C(=O)N2CCOCC2)c2ccccc21	0.34	i
COC(=O)C1=C(C)N(Cc2ccccc2)C(=O)/C1=C\c1ccco1	-5.7	-5.7*
Cc1ccccc1Sc1ccc(N)cn1	1.3	i
CCCCNC(=O)CCSc1ccc(C)cc1	.	i
CCC(=O)C1CCCN(C(=O)c2cccc(OC3CCN(S(C)(=O)=O)CC3)c2)C1 (stereo not drawn)	.	i
CC1CCCN(C(=O)c2ccc(-c3ccccc3Cl)o2)C1 (stereo not drawn)	-7.4	-7.4*
CN(CC(=O)NCCCc1ccccc1)Cc1ccc(Br)cc1	.	i
O=C(O)c1ccc(Cl)c(S(=O)(=O)Nc2ccccc2Cc2ccccc2)c1	.	i
COc1ccc(N2CCN(C(=O)CN(c3ccc(OC)cc3)S(=O)(=O)c3ccccc3)CC2)cc1	.	i
N#C/C(=C\c1cccc(O)c1)C(=O)N1CCCCC1	.	i
CCCCc1ccc(NC(=S)Nc2ccc(Cl)c(S(=O)(=O)N(C)C)c2)cc1	1.7	i
COc1cccc(C(C(=O)NC2CCCC2)N(C(=O)CNC(=O)c2ccco2)c2cccnc2)c1 (stereo not drawn)	1.3	i
COc1ccc(C(=O)NCCCNC(=O)c2ccccn2)cc1	0.07	i
CCOC(=O)C1(CCc2ccccc2)CCN(Cc2cccc3nccnc23)CC1	-5.9	-5.9*
C=CCOn1c(-n2nc(C)cc2C)nc2ccccc2c1=O	.	i
Cc1cc2ncn(-c3ncnc4sc5c(c34)CCC(C)C5)c2cc1C (stereo not drawn)	-5.9	-5.9*
Cc1cc(SCC(=O)N(C)CC(=O)Nc2ccc(F)cc2)nc2ccccc12	.	i
CC1=NN(c2ccc(Cl)c(C(=O)O)c2)C(=O)/C1=C\c1ccc(-c2ccc(C(=O)O)cc2)o1	1.6	i
N#CCSc1nc2scc(-c3cccs3)c2c(=O)n1CCc1ccccc1	-7	-7*
COc1ccc(C)cc1Nc1n[n+](-c2ccccc2)c(-c2ccc(N(C)C)cc2)s1	-5.7	-5.7*
Cc1oc(-c2ccccc2)nc1Cn1cccc1C1=NC(c2ccccc2)CO1 (stereo not drawn)	-6	-6*
SMILES	KCNQ2 enhance	KCNQ2 block
Cc1occc1C(=O)N1CCN(C(c2ccccc2)c2ccccc2)CC1	-6.4	-6.4*
CCn1c(SCc2ccccc2)nc2ccccc2c1=O	8.2*	i
Cc1cc(Nc2ccc(Cl)cc2)nc(NCc2ccccc2)n1	.	i
CC1Cc2cc(/C(O)=C3/C(=O)C(=O)N(CCN4CCOCC4)C3c3ccc([N+](=O)[O-])cc3)ccc2O1 (stereo not drawn)	.	i
CCCN(CC1CC1)c1nc(C)nc(Nc2c(Cl)cc(Cl)cc2Cl)c1Cl	-5.6	-5.6*
CCN1C(=O)C(CC(=O)Nc2ccc(OC)cc2)N(CCc2ccc(F)cc2)C1=S (stereo not drawn)	-7.5	-7.5*
CCN(C(=O)N1CCOCC1)c1ccccc1C	0.07	i
Cc1cccc(C(=O)NC(=S)NNC(=O)c2cccs2)c1	8.2*	i
Cc1cccnc1Nc1nc(-c2ccccc2)cs1	-7.8	-7.8*
COC(=O)CSc1nnc(CNc2ccc(Cl)cc2)n1Cc1ccccc1	.	i
COCCCn1c(=O)c2sccc2n2c(CCCC(=O)NCc3ccc(OC)cc3)nnc12	.	i
CCC1(c2ccc(Cl)cc2)NC(=S)N(c2ccccc2)N1 (stereo not drawn)	11*	i
CCc1nn2cc(C(=O)c3cc(Cl)ccc3O)cnc2c1-c1ccc(F)cc1	-5.6	-5.6*
Cc1cc(Cl)n2c(nc3cc(F)c(F)cc32)c1C#N	-13	-13*
O=C(NCCN1CCCC1)c1ccc2c(=O)n(CCc3ccccc3)c(=O)[nH]c2c1	-6	-6*
Cc1cc(-c2ccc(C(C)C)c(S(=O)(=O)N3CCN(c4ccccc4)CC3)c2)on1	.	i
COc1ccccc1NS(=O)(=O)c1cc(C(=O)NCc2ccco2)ccc1C	.	i
Cc1cccc(N2CCN(C(=O)c3cc(C)oc3C)CC2C)c1 (stereo not drawn)	.	i
CCOc1cc(C(=O)CSc2nnc(CNc3ccc(Cl)cc3)o2)ccc1NC(=O)CC	6.2*	i
C/C(CC(=O)Nc1ccccn1)=N\NC(=O)c1cnccn1	.	i
O=C(OCC(=O)N1CCCCC1)c1cc(NS(=O)(=O)c2ccc(Cl)c([N+](=O)[O-])c2)ccc1O	.	i
Cc1cccn2c(NC(=O)c3ccccc3F)c(-c3ccccc3)nc12	.	i
CC(C)(C)n1nc2c(c1NC(=O)c1cc(Cl)ccc1[N+](=O)[O-])CS(=O)(=O)C2	0.25	i
